Results filed as inconclusive are left out. Unmarked numbers belong to inactive results. The source made the active and inactive calls. Unless noted, calls follow the shape of the dose curve; as a rule, active = well fitted curve in the direction sought with a large enough effect; inconclusive = small, poorly fitted or top-dose-only effect, or another doubt; inactive = no such curve, though single readings can be large; an effect the other way counts as inactive or inconclusive.

In assay [1] the target is ATP-dependent 6-phosphofructokinase (Trypanosoma brucei brucei) (UniProt O15648). The assay can be described thus: qHTS Assay to Find Inhibitors of T. brucei phosphofructokinase: hit validation (AID 492961).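 Also: luminescence reports ADP formed as PFK phosphorylates fructose-6-phosphate with ATP; % is scaled to controls: 0 for no effect and ±100 for the full control effect.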 The method in brief:
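PFK 1.25 nM, F6P 0.5 mM, ATP 0.1 mM, MgCl2 5 mM, 0.1 M TEA pH 8.0, Tween20 0.01%, BSA 0.1%; 45 min RT. ADP-Glo two-step detection, luminescence. qHTS titration; curve fitting with curve-class categorization.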
On the technique in general: Quantitative high-throughput screening tests each substance at several concentrations.

The target of assay [2] is Luciferin 4-monooxygenase (Photinus pyralis) (UniProt P08659). The assay is described as follows: Biochemical firefly luciferase enzyme assay for NPC (AID 624030).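 Also: purified P. pyralis luciferase at 10 nM with luciferin and ATP substrate; 0% = DMSO and -100% = full luciferase inhibition by PTC124 control; nearly all actives have a fitted effect of over 70% in size.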 A digest of the protocol:
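Counter-screen for direct inhibition of the luciferase enzyme by approved-drug library compounds, run at 10 nM enzyme in 50 mM Tris acetate (final). Luminescence was read within 5 min of enzyme-buffer addition and normalized to PTC124 versus DMSO (0%).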

A short description of assay [3]: S16 Schwann cell PMP22 intronic element beta-lactamase assay (AID 624044; calls by dose curve; also: nearly all actives have a fitted effect of over 15% in size; also: potency is read from the fitted curve at half-maximal effect;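 as to ratio activity, negative = inhibition: 0% = DMSO and -100% = potassium clavulanate positive control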). To be noted: S16 rat Schwann cells, PMP22 element beta-lactamase FRET, 24 h; ratio activity, negative = inhibition: at 38.3 µM (top of the series). The method in brief:
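Rat S16 Schwann cells with beta-Lac driven by a PMP22 intronic element, compound-treated 24 h at 37 °C. LiveBLAzer FRET B/G read: 460 nm normalized to potassium clavulanate vs DMSO; 535 nm FRET as viability; concentration-effect curves classified.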

Assay [4] can be described thus: qHTS profiling for inhibitors of Plasmodium falciparum proliferation (AID 504749). Also: potency is read from the fitted curve at half-maximal effect.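 As to activity, negative = inhibition: 0% = DMSO vehicle and full inhibition = artemisinin control.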 As to all read-outs here: nearly all actives have a fitted effect of over 60% in size. To be noted: P. falciparum in erythrocytes, SYBR Green DNA, 72 h; for activity, negative = inhibition: at 28.7 µM (top of the series). The method in brief: (§1)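 P. falciparum-infected erythrocytes (0.3% parasitemia, 2.5% hematocrit final) were exposed to compounds for 72 h at 37 C in 5% CO2, then lysed with SYBR Green buffer overnight at room temperature; parasite DNA fluorescence was normalized to artemisinin and DMSO controls.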

For assay [5], the system named is CP185. The assay is described as above. To be noted: P. falciparum in erythrocytes, SYBR Green DNA, 72 h; series mostly up to 28.7 µM. The method in brief:
as §1

Assay [6] relates to CP238. The description is as above. To be noted: P. falciparum in erythrocytes, SYBR Green DNA, 72 h; series mostly up to 28.7 µM. A digest of the protocol:
as §1

Assay [7] deals with CP262. The assay is described as above. The note with it: P. falciparum in erythrocytes, SYBR Green DNA, 72 h; series mostly up to 28.7 µM. The method in brief: as §1
Assay [8] concerns CP286. The description is as above. The note with it: P. falciparum in erythrocytes, SYBR Green DNA, 72 h; series mostly up to 28.7 µM. A digest of the protocol: as §1
For assay [9], the system named is CP305. The assay is described as above. To be noted: P. falciparum in erythrocytes, SYBR Green DNA, 72 h; series mostly up to 28.7 µM. A digest of the protocol: as §1
Assay [10] has as its system CP315. The description is as above. The note with it: P. falciparum in erythrocytes, SYBR Green DNA, 72 h; series mostly up to 28.7 µM. A digest of the protocol: as §1
Assay [11] concerns Dd2. Described as above. The note with it: P. falciparum in erythrocytes, SYBR Green DNA, 72 h; series mostly up to 28.7 µM. A digest of the protocol:
as §1

The subject of assay [12] is FAB9. The assay is described as above. To be noted: P. falciparum in erythrocytes, SYBR Green DNA, 72 h; series mostly up to 28.7 µM. A digest of the protocol:
as §1

The subject of assay [13] is HB3. The assay is described as above. To be noted: P. falciparum in erythrocytes, SYBR Green DNA, 72 h; series mostly up to 28.7 µM. A digest of the protocol:
as §1

The subject of assay [14] is JCK. Described as above. The note with it: P. falciparum in erythrocytes, SYBR Green DNA, 72 h; series mostly up to 28.7 µM. The method in brief:
as §1

Assay [15] concerns N140. The description is as above. The note with it: P. falciparum in erythrocytes, SYBR Green DNA, 72 h; series mostly up to 28.7 µM. A digest of the protocol:
as §1

For assay [16], the system named is CP192. The assay is described as above. To be noted: P. falciparum in erythrocytes, SYBR Green DNA, 72 h; series mostly up to 28.7 µM. The method in brief: as §1
Assay [17] concerns CP211. The assay is described as above. To be noted: P. falciparum in erythrocytes, SYBR Green DNA, 72 h; series mostly up to 28.7 µM. A digest of the protocol: as §1
The test system of assay [18] is CP269. The description is as above. To be noted: P. falciparum in erythrocytes, SYBR Green DNA, 72 h; series mostly up to 28.7 µM. A digest of the protocol: as §1
Assay [19] deals with CP325. The assay is described as above. To be noted: P. falciparum in erythrocytes, SYBR Green DNA, 72 h; series mostly up to 28.7 µM. A digest of the protocol: as §1
For assay [20], the system named is PC49. Described as above. The note with it: P. falciparum in erythrocytes, SYBR Green DNA, 72 h; series mostly up to 28.7 µM. The method in brief: as §1

Chain of ATP-dependent 6-phosphofructokinase (Trypanosoma brucei brucei) (O15648 whole entry, looked up): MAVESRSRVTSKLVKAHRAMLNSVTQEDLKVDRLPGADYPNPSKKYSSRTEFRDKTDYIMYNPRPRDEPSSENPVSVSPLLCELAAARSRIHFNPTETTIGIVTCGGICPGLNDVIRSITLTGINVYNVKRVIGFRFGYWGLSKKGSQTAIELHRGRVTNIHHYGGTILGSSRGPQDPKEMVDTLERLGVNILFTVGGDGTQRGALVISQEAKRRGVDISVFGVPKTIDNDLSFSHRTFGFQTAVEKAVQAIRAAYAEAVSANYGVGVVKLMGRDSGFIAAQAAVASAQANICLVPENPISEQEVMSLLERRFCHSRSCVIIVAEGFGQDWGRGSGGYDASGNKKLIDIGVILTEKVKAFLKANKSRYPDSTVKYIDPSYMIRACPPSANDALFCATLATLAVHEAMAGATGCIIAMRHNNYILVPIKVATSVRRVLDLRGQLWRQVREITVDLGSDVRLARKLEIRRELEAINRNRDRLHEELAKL
Chain of Luciferin 4-monooxygenase (Photinus pyralis) (P08659 whole entry, looked up): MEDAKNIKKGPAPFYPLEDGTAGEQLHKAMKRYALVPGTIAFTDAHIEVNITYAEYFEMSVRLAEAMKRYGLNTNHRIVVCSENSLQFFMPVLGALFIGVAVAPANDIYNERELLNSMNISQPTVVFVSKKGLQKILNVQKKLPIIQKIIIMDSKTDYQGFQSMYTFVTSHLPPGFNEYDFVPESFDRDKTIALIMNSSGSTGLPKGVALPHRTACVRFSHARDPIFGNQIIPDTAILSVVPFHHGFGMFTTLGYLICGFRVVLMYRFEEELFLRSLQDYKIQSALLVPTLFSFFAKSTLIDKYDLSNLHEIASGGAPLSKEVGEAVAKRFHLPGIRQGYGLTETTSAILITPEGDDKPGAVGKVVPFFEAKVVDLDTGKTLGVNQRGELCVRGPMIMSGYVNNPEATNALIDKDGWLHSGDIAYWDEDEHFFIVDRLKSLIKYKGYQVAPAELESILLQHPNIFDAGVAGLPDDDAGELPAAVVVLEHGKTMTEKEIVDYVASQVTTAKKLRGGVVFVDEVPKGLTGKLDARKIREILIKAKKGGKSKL

For `C[C@]12CC[C@@H]3c4ccc(O)cc4C[C@@H](CCCCCCCCCS(=O)CCCC(F)(F)C(F)(F)F)C3[C@@H]1CC[C@@H]2O` (some centres undefined), the Potency entry in [1], in assay [2], in assay [3], in assay [7] and in assay [10] was “inactive” each time. Moreover, the Potency in assay [4] (parasite line A) is 11.2 µM (active); in assay [4] (parasite line B), 10 µM (active); in assay [5] it was 8.91 µM (active); in assay [6], 7.94 µM (active); in assay [8], 11.2 µM (active); in assay [9], 10.7 µM (active). For the same compound, the Potency is 7.08 µM (active) in assay [11]; 8.91 µM (active) in [12]; 5.01 µM (active) in assay [13]; 17.8 µM (active) in assay [14]; 2.24 µM (active) in assay [15].

As to `C[C@@H]1CCN(C(=O)[C@H](CCCNC(=N)N)NS(=O)(=O)c2cccc3c2NC[C@H](C)C3)[C@@H](C(=O)O)C1`, the Potency result in [1], in [2], in assay [3], in [5], in assay [16] and in [17] was “inactive” in each case. The Potency result in assay [6], in [7], in [18], in assay [8], in assay [9] and in [19] was “inactive” each time. The Potency result in assay [11], in [12], in assay [13], in assay [14], in assay [15] and in assay [20] was “inactive” throughout. In addition, the activity, negative = inhibition in [4] (parasite line A) was 3.79%; in [4] (parasite line B), 10.6%.

In the case of `Cc1cc2nc3c(=O)[nH]c(=O)nc-3n(CC(O)C(O)C(O)COP(=O)(O)O)c2cc1C` (centres undefined), the Potency entry in [1], in assay [2], in assay [3], in assay [5], in [16] and in assay [17] was “inactive” in each case. Also, the Potency result in assay [6], in assay [7], in assay [18], in assay [8], in [9] and in assay [10] was “inactive” each time. The Potency entry in [19], in assay [11], in assay [12], in assay [13], in assay [14] and in [15] was “inactive” each time. Also, the Potency result in assay [20] was “inactive”. Moreover, the values for the activity, negative = inhibition in [4] (parasite line A) and in [4] (parasite line B) were -0.201% and 1.68%, respectively.

As for `CCN(CC)C(=O)[C@@]1(c2ccccc2)C[C@@H]1CN`, the Potency result in [1], in assay [2], in assay [3], in assay [5], in [16] and in assay [17] was “inactive” throughout. Besides, the Potency entry in [6], in assay [7], in [18], in assay [8], in [9] and in assay [10] was “inactive” each time. In addition, the Potency result in assay [19], in [11], in assay [12], in assay [13], in [14] and in [15] was “inactive” in each case. The Potency result in assay [20] is “inactive”. Also, the figures for the activity, negative = inhibition in assay [4] (parasite line A) and in [4] (parasite line B) were 3.47% and 2.1%, respectively.

Consider `COc1cc(/C=C2\CCC/C(=C\c3ccc(O)c(OC)c3)C2=O)ccc1O`, for which the Potency entry in assay [1] and in [7] was “inactive” throughout. The Potency in [3] was 25.1 µM (active); in [4] (parasite line A), 11.2 µM (active); in assay [4] (parasite line B), 10 µM (active); in [5], 11.2 µM (active); in [17], 16.9 µM (active); in assay [6], 10 µM (active). Moreover, the Potency is 10.7 µM (active) in assay [18]; 19 µM (active) in assay [10]; 11.2 µM (active) in assay [11]; 12.6 µM (active) in assay [13]; 10 µM (active) in assay [14]; 11.2 µM (active) in assay [15]. Further, in assay [20], the Potency was 11.2 µM (active).

Consider `CC(C)C(=O)OCC(=O)[C@@]12OC(C3CCCCC3)O[C@@H]1CC1C3CCC4=CC(=O)C=C[C@]4(C)C3[C@@H](O)C[C@@]12C` (some centres undefined), for which the Potency entry in assay [1], in [2] and in [3] was “inactive” throughout. The Potency in [4] (parasite line A) was 0.794 µM (active); in assay [4] (parasite line B), 0.562 µM (active); in [5] it was 0.794 µM (active); in assay [17], 1.35 µM (active); in assay [6], 1 µM (active); in assay [8], 0.794 µM (active). The Potency in [9] was 0.849 µM (active); in assay [11], 1.41 µM (active); in assay [12], 2 µM (active); in assay [13] it was 1.12 µM (active); in assay [14], 2.51 µM (active); in assay [15], 0.794 µM (active). The Potency in assay [20] is 1.12 µM (active).

The values above are taken from PubChem BioAssay (NCATS).
